Most compounds without a hit are left out; they make up all but 9.1% or so of the library.
Htt clearance: compounds clearing mutant huntingtin protein; inhibition, % at 1.5 µM; 0.42% of 47,000 active; HeLa Exon1htt(103Q)mCFP, aggregate imaging; zero = plate's median compound well;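 active = inhibition of aggregate fluorescence above about 70%, also judged a hit by eye on the cell image, limit read from the data, passing the limit was not always enough; inconclusive = no rule stated for this call; inactive = not judged a hit on image review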;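 also: cells exposed to compound for three days before fixation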
M1 antag: M1 muscarinic receptor (rat) antagonism; AID 628; 3.4% of 64,000 active; CHO-M1 cells, Fluo-4 calcium, ACh EC80 antagonist mode; hits give low values; B-score at 10 µM; P08482;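 active = calcium fluorescence response, raw or row-and-column corrected B-score, differing from the plate sample mean either way at a set confidence level, mostly lower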
M1 agonist: agonists of M1 muscarinic receptor | CHO-M1 cells, Fluo-4 calcium fluorescence, agonist mode; hits give high values | B-score at 10 µM | 3% of 64,000 active | AID 626;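 active = fluorescence rise, raw or as B-score row- and column-corrected plate score, outside the 99.7% band of its plate's samples, either direction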
D1 mod: D1 dopamine receptor (human) allosteric modulation; P21728; HEK293 D1, CRE-luciferase, dopamine EC30 potentiation; actives deviate in either direction; B-score at 10 µM; 5.9% of 58,000 active;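 active = luminescence count or its row- and column-corrected plate score outside the 99.7% band of the plate's sample wells, on either side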
Target sequence (P21728 whole entry, looked up): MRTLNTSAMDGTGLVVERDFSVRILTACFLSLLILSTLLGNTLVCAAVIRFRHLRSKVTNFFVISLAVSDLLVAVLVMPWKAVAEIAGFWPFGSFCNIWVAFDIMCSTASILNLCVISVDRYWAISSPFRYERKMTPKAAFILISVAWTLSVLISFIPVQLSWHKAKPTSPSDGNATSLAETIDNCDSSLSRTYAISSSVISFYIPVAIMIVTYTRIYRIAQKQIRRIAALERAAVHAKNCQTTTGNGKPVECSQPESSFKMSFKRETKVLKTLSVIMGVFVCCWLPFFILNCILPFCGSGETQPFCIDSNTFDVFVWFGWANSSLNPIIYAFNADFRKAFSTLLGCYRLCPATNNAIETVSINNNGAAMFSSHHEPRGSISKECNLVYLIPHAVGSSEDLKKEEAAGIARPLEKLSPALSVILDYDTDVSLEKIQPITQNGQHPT
D1 mod confirm: confirmation of human D1 dopamine receptor allosteric modulators; HEK293 D1 CRE-luciferase, dopamine EC30 potentiation; hits give high values; luminescence at 10 µM; 88% of 2,200 active; shares compounds with D1 mod;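 active = luminescence in either of two replicates above the same-plate mean plus 3 SD of the low-dose dopamine control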
D1 ag no DA: secondary test of D1 modulators: activity without dopamine; 0.8% of 1,900 active; luminescence at 10 µM; shares compounds with D1 mod; HEK293 D1 CRE-luciferase, luminescence, no dopamine; hits give high values; in the data active = luminescence above about 3900
Isoprot counter: isoproterenol response counter-screen activity for D1 modulators | 63% of 2,200 active | HEK293 D1 CRE-luciferase, isoproterenol EC30 counter-screen; hits give high values | luminescence at 10 µM | AID 647 | shares compounds with D1 mod;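 active = luminescence in either replicate above plate mean of wells with a partly effective reference agonist dose plus 3 SD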;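 also: isoproterenol raises cAMP through native beta-adrenoceptor Gs so signal bypasses D1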
A number is an active result.

What do the screens show for `O=c1c(F)cn(C2CCCO2)c(=O)n1Cc1c(F)cccc1Cl` (configuration not stated)?
Htt clearance: inactive; M1 antag: inactive; M1 agonist: inactive; D1 mod: 6.2; D1 mod confirm: 8312; D1 ag no DA: inactive; Isoprot counter: 2872

What do the screens show for `COc1ccc(/C=N/n2cc(-c3ccccc3)nc2N)cc1`?
M1 antag: inactive; M1 agonist: inactive; D1 mod: inactive

How did COc1cc2c(cc1OC)C1=C(C#N)COCN1CC2 do in these assays?
M1 antag: inactive; M1 agonist: inactive; D1 mod: 15; D1 mod confirm: 9624; D1 ag no DA: inactive; Isoprot counter: 4436

Results for COC(=O)c1ccccc1NC(=O)COc1ccccc1 ?
M1 antag: inactive; M1 agonist: inactive; D1 mod: 5.8; D1 mod confirm: 14156; D1 ag no DA: inactive; Isoprot counter: 3284

What do the screens show for `Cc1cc(=O)oc2cc(OCC(=O)NCCc3nc4ccccc4[nH]3)ccc12`?
Htt clearance: inactive; M1 antag: inactive; M1 agonist: inactive; D1 mod: 3.2; D1 mod confirm: 6860; D1 ag no DA: inactive; Isoprot counter: inactive

Results for COCCCNC(=O)c1ccccc1NS(C)(=O)=O ?
M1 antag: inactive; M1 agonist: inactive; D1 mod: inactive

What do the screens show for `CCOC(=O)N1CCC(NC(=O)c2ccc3c(c2)sc2nc(-c4ccc(OC)cc4)cn23)CC1`?
Htt clearance: inactive

Results for CC1=C(SCCC#N)S/C(=C2\SC(C)=C(SCCC#N)S2)S1 ?
Htt clearance: inactive; M1 antag: inactive; M1 agonist: inactive; D1 mod: inactive

How did COc1ccc(OC)c2sc(NC(=O)C3CC3)nc12 do in these assays?
Htt clearance: inactive; M1 antag: inactive; M1 agonist: inactive; D1 mod: 3.9; D1 mod confirm: 10100; Isoprot counter: inactive

How did FC(F)(F)c1cccc(-c2ccc(-c3csnn3)o2)c1 do in these assays?
Htt clearance: inactive; M1 antag: inactive; M1 agonist: inactive; D1 mod: 24; D1 mod confirm: inactive; D1 ag no DA: inactive; Isoprot counter: inactive

What do the screens show for `COc1ccccc1Nc1nc(N)nc(CSc2nncn2C)n1`?
Htt clearance: inactive; M1 antag: inactive; M1 agonist: inactive; D1 mod: 12; D1 mod confirm: inactive; Isoprot counter: inactive

Results for CCC(C(=O)NC1CCCC1)N(C(=O)Cn1nnc(-c2ccc(OC)c(OC)c2)n1)C1CCCCC1 (configuration not stated) ?
M1 antag: inactive; M1 agonist: inactive; D1 mod: 6.8; D1 mod confirm: 9072; D1 ag no DA: inactive; Isoprot counter: 3972

What do the screens show for `Cc1ccc(-c2nnn(CC(=O)N(Cc3ccccc3)C(C(=O)NC3CCCC3)c3ccncc3)n2)o1` (configuration not stated)?
Htt clearance: inactive; M1 antag: inactive; M1 agonist: inactive; D1 mod: inactive

What do the screens show for `O=C1c2ccccc2C(Nc2ccc3c(c2)OCO3)N1Cc1ccco1` (configuration not stated)?
Htt clearance: inactive; M1 antag: inactive; M1 agonist: inactive; D1 mod: 7.6; D1 mod confirm: 12600; D1 ag no DA: inactive; Isoprot counter: 3104

How did CCOC(=O)c1c(-c2ccncc2)csc1N do in these assays?
M1 antag: inactive; M1 agonist: inactive; D1 mod: 6.8; D1 mod confirm: 14984; D1 ag no DA: inactive; Isoprot counter: inactive

How did CCOCC(=O)Nc1nc(-c2ccccc2)c(CC)s1 do in these assays?
Htt clearance: inactive

Results for COC(=O)c1ccccc1NC(=O)CSc1ccccc1 ?
D1 mod: inactive

Screens deposited in PubChem by several laboratories.
